These results are taken from PubChem BioAssay.

Assay [1] in a line: A549 cell viability effects, profiling panel, calcein-AM fluorescence, 48 h, basal (AID 1162). Particulars: higher = more signal.
Assay [2] can be described thus: adipocyte viability effects, profiling panel, cell-based, 3T3-L1 adipocytes, calcein-AM fluorescence, 48 h, basal (AID 1163). Particulars: 3T3-L1 adipocytes viability, higher = more signal.
Assay [3] can be described thus: HepG2 cell viability effects, profiling panel, calcein-AM fluorescence, 48 h, basal (AID 1164). As to conditions: higher = more signal.
Assay [4] can be described thus: MM1S cell viability effects, profiling panel, calcein-AM fluorescence, 48 h, basal (AID 1165).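 Also: viability of MM1S multiple myeloma cells under basal unstimulated conditions.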 As to conditions: higher = more signal.
The nature of assay [5]: basal RPMI8226 viability, no added stimulus, profiling panel, cell-based, calcein-AM fluorescence, 48 h, PK04 Diversity Set (AID 1166).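 Also: cells grown under basal conditions without added stimulus.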 As to conditions: RPMI8226 myeloma viability, higher = more signal.
Assay [6] in a line: basal HepG2 mitochondrial membrane potential changes, profiling panel, cell-based, JC-1 fluorescence, 24 h, 100 nL compound (AID 1167). Particulars: higher = more signal.
Assay [7] is described as follows: basal 3T3-L1 adipocyte mitochondrial potential changes, profiling panel, cell-based, JC-1 fluorescence, 3T3-L1 adipocytes, 24 h, 100 nL compound (AID 1168). Particulars: JC-1 mitochondrial fluorescence, higher = more signal, called active from +8 up or from −8 down.
A short description of assay [8]: basal RPMI8226 mitochondrial membrane potential changes, profiling panel, cell-based, JC-1 fluorescence, 24 h, 100 nL compound (AID 1169). As to conditions: RPMI8226 myeloma, JC-1 mitochondrial potential fluorescence, higher = more signal.
The nature of assay [9]: basal MM1S mitochondrial membrane potential changes, profiling panel, cell-based, JC-1 fluorescence, 24 h, 100 nL compound (AID 1170). As to conditions: higher = more signal.
The nature of assay [10]: A549 lung cancer cell viability effects, profiling panel, resazurin fluorescence, 24 h, PK04 Diversity Set (AID 1171). Particulars: higher = more signal, called active from +8 up or from −8 down. For orientation: Alamar Blue is a resazurin reagent that responds to reducing activity.

Active and inactive are the calls of the source.
Also: test concentration not given here.

For the molecule `COc1cccc(C[C@H]2C[C@@H](CO[Si](C(C)C)(C(C)C)C(C)C)N3C(=O)[C@]4(C(C)=O)O[C@]23[C@H]2C(=O)N(C)C(=O)[C@H]24)c1`, the z-score in assay [1] was -2.16; in assay [2], -0.206; in assay [3], -3.45; in assay [4], -2.93; in assay [5] it was -4.26; in assay [6], 1.49. The z-score in assay [7] was 0.207 (inactive); in [8] it was -1.05; in [9], -1.96; in [10], -1.41 (inactive).

With `COc1ccc([Si](C)(C)[C@@H]2[C@@H](CC(=O)N(CCO)Cc3ccccc3)O[C@]3(C(=O)N(C)c4c(Br)cc(C)cc43)[C@H]2C)cc1`, the z-score in assay [1] was -2.07; in assay [2] it was -0.0228; in [3], -2.44; in assay [4], -2.75; in [5], -4.38; in assay [6] it was -2.82. For the same molecule, the z-score in assay [7] is -0.68 (inactive); in [8], -1.17; in assay [9], -2.11; in assay [10], -0.99 (inactive).

Turning to `COC(=O)C(CC#Cc1ccc2c(c1)[C@]1(C(=O)N2)[C@H](C(=O)N2CCc3cc(OC)c(OC)cc3C2)[C@H]2C(=O)O[C@H](c3ccccc3)[C@H](c3ccccc3)N2[C@@H]1c1ccc(OCCO)cc1)C(=O)OC`, the z-score in assay [1] is 0.968; in assay [2], -0.204; in assay [3] it was 1.63; in assay [4], 0.783; in assay [5], 0.678; in assay [6] it was -2.03. In addition, the z-score is 0.375 (inactive) in assay [7], -0.678 in assay [8], -1.49 in assay [9] and 0.21 (inactive) in [10].

On to `COCCCNC(=O)[C@]1(Cc2ccccc2CN=[N+]=[N-])N=C(c2ccc(OCCCO)cc2)O[C@@H]1c1ccccc1CN=[N+]=[N-]`, for which the z-score is -0.386 in assay [1]; 0.0035 in assay [2]; -0.918 in [3]; -2.79 in assay [4]; -4.22 in assay [5]; 1.31 in assay [6]. The z-score was -0.907 (inactive) in assay [7], -1.18 in [8], -1.73 in assay [9] and -0.241 (inactive) in [10].

Consider `C=CCOc1ccc([C@@H]2CC=C(C(=O)OCC)[C@H](c3cccc(Br)c3)N2S(=O)(=O)c2ccc(C)cc2)cc1`, for which the z-score was 0.954 in [1]; 0.261 in assay [2]; -0.508 in assay [3]; 0.394 in assay [4]; -0.455 in assay [5]; 4.43 in assay [6]. Moreover, the z-score in assay [7] was 0.392 (inactive); in assay [8], -0.957; in assay [9], -0.0677; in assay [10] it was -0.924 (inactive).

`COc1ccc([Si](C)(C)[C@@H]2[C@@H](CC(=O)N3Cc4ccccc4C[C@H]3CO)O[C@]3(C(=O)N(Cc4cccc(N5CCCCC5=O)c4)c4ccccc43)[C@H]2C)cc1`: the z-score in [1] is -0.824; in [2] it was 1.85; in assay [3], -1.27; in assay [4], -1.55; in assay [5], -3.36; in assay [6], -0.157. Also, the z-score in assay [7] was 0.472 (inactive); in assay [8] it was -0.901; in assay [9], -0.398; in assay [10], -2.68 (inactive).

On to `COCCCNC(=O)[C@]1(CCS(=O)(=O)c2ccccc2)N=C(c2ccc(OCCCO)cc2)O[C@@H]1c1ccccc1`, for which the z-score in assay [1] is 1.73; in assay [2], 0.151; in assay [3] it was 0.9; in assay [4], -0.223; in assay [5], -0.7; in [6], 2.64. In addition, the z-score was 0.0968 (inactive) in assay [7], -0.74 in assay [8], -0.801 in [9] and -0.243 (inactive) in assay [10].

As to `CCCCC(=C=CC[C@H](O)c1cccc(OCCO)c1)C[C@H](O)COCc1ccccc1`, the z-score in assay [1] is 0.803; in assay [2] it was 0.403; in assay [3] it was 0.0132; in assay [4], -1.06; in assay [5], -0.63; in [6], 0.214. Further, the z-score in [7] is 0.254 (inactive); in assay [8], 0.746; in assay [9], -0.378; in assay [10], 1.4 (inactive).

With `CC(C)(C)OC(=O)CC[C@]1(C(=O)N2CCCCC2)N=C(c2ccc(OCCCO)cc2)O[C@H]1c1ccccc1CN=[N+]=[N-]`, the z-score is 1.1 in assay [1]; 0.876 in assay [2]; 1.58 in [3]; -2.99 in [4]; -2.01 in assay [5]; 2.46 in assay [6]. In addition, the z-score in assay [7] is 0.67 (inactive); in assay [8], -0.983; in assay [9], 0.358; in [10], -1.35 (inactive).

As to `COc1ccc([Si](C)(C)[C@@H]2[C@@H](CCO)O[C@]3(C(=O)N(Cc4cccc(N5C(=O)COc6ccccc65)c4)c4ccccc43)[C@H]2C)cc1`, the z-score was -2.03 in assay [1]; 0.574 in assay [2]; -4.17 in assay [3]; -2.95 in [4]; -4.16 in [5]; -0.527 in [6]. Also, the z-score is 0.351 (inactive) in assay [7], -1.09 in [8], -1.7 in assay [9] and -2.6 (inactive) in assay [10].

Take `COCCCNC(=O)[C@@H]1c2ccccc2C(=O)N(Cc2cc(F)cc(C(F)(F)F)c2)[C@H]1c1ccc(CO)cc1`: the z-score in assay [1] was 0.323; in assay [2], 0.0853; in assay [3], 0.463; in assay [4] it was 0.575; in [5], -0.725; in assay [6], 1.25. Further, the z-score is -0.82 (inactive) in assay [7], 1.15 in assay [8], -0.33 in assay [9] and 0.301 (inactive) in assay [10].

With `CCCCC=C[C@@H](NC(=O)CCc1ccccc1)c1ccccc1`, the z-score is -2.48 in assay [1]; -0.346 in [2]; -3.43 in assay [3]; -3.31 in assay [4]; -4.71 in assay [5]; -3.88 in assay [6]. The z-score is -0.775 (inactive) in [7], -0.85 in [8], -1.74 in [9] and -1.3 (inactive) in assay [10].

`NC(=O)NCC#Cc1ccc2c(c1)[C@]1(C(=O)N2)[C@H](c2ccc(OCCO)cc2)N2[C@H](c3ccccc3)[C@H](c3ccccc3)OC(=O)[C@H]2[C@@H]1C(=O)N1CCN(c2ncccn2)CC1`: the z-score in assay [1] was 0.947; in [2], 0.212; in [3], 0.674; in [4], -0.167; in assay [5] it was 0.62; in assay [6], -1.45. Also, the z-score in assay [7] is 0.721 (inactive); in assay [8] it was -0.726; in [9], -0.669; in assay [10], 1.1 (inactive).

Take `COC(=O)[C@@]1(Cc2ccc(F)cc2)[C@H]2c3cc(C(=O)N(C)C)n(CCSCCO)c3C[C@H]2CN1C(=O)c1ccccc1`: the z-score in [1] was -0.716; in assay [2] it was -0.352; in assay [3], 0.665; in [4] it was -0.684; in assay [5], -1.08; in assay [6] it was -0.572. Also, the z-score in [7] was -0.682 (inactive); in assay [8], -0.0796; in [9], 0.172; in [10], -0.0793 (inactive).
